# Compound activity as filed in PubChem.
# TRHR PAM – TRH receptor (human) allosteric enhancement; enhancement, % at 2 µM; AID 493056; 0.66% of 360,000 active; TRHR cells, fluo-8 calcium fluorescence, EC20 TRH enhancement; P34981; in the data active = enhancement above about 30%
#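 Enhancer read-out: after compound pinning and an initial kinetic agonist-mode read, an EC20 of TRH (10 nM final) was injected and fluo-8 calcium signal (Ex 480/Em 530) followed at 1 s/cycle for 100 cycles in TRHR-expressing cells.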
# TRPML1 agonist – activates the human TRPML1 channel; 0.12% of 410,000 active; TRPML1-expressing cells, Ca2+ dye fluorescence, FDSS; Q9GZU1; activation, % (concentration not given with the values); AID 624414; in the data active = activation above about 50%; inconclusive = mostly about 30% to 49%
#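 Agonist activity was taken from a 110 s kinetic Ca2+ dye read on the FDSS after pinning compounds onto TRPML1-DL cells. The cells were seeded at 1,500/well with Tet inducer, incubated about 16 h, then dye-loaded at room temperature.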
# TRPML1 inh – human mucolipin-1 channel inhibition; Q9GZU1; TRPML1-inducible cells, Ca2+ dye fluorescence, FDSS; hits give low values; inhibition of EC80 agonist-evoked calcium signal; activity change, negative = inhibition, % (test concentration not listed); 0.02% of 390,000 active; in the data active = activity change below about -50%; inconclusive = between about -30% and that limit;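 note: stimulus is agonist 54-4 at its EC80 concentration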
#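 Tet-induced TRPML1-DL cells loaded with Ca8 no-wash calcium dye were read kinetically on FDSS. Compound addition was followed by EC80 agonist 54-4 (4 uM final); inhibition was read over 110 s.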
# TRHR ag – activates the human TRH receptor. TRHR cells, calcium flux fluo-8, FDSS agonist mode. AID 493084. P34981. activation, % at 2 µM. 0.18% of 360,000 active; in the data active = activation above about 30%
#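 Read-out: compound-evoked intracellular calcium rise in TRHR cells, fluo-8 dye, kinetic FDSS fluorescence at 1 s/cycle following a 10-cycle baseline. Cells cultured overnight before dye loading (30 min–1.5 h, RT).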
# TRPV1 agonist – agonists of human vanilloid receptor 1 (TRPV1). Q8NER1. TRPV1-expressing cells, Fluo-8 calcium influx, agonist mode. activation, % at 8.33 µM. 0.19% of 320,000 active; in the data active = activation above about 80%; inconclusive = between about 30% and that limit
# Target sequence (Q8NER1 whole entry, looked up): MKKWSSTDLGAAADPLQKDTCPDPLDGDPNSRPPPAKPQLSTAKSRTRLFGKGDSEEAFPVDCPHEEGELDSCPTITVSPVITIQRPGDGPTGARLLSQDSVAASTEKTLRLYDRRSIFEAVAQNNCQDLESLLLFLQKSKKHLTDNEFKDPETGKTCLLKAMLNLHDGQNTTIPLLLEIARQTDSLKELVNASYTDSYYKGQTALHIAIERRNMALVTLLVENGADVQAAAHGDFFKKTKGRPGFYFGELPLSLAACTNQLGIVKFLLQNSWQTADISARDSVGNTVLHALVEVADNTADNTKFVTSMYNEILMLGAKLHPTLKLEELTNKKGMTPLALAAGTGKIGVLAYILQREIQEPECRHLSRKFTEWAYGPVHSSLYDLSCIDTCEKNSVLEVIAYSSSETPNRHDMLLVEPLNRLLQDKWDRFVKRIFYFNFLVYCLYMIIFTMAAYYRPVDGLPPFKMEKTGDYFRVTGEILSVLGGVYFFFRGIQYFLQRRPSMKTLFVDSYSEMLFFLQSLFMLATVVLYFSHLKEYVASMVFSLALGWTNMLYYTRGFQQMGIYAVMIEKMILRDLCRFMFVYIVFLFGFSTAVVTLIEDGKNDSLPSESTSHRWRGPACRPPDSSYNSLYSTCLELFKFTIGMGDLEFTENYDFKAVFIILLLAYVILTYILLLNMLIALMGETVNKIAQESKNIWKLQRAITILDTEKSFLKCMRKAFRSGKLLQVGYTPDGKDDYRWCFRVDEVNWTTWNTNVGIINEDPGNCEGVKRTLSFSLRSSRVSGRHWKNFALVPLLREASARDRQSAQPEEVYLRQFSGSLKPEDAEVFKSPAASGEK
#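 Cells expressing TRPV1 were dye-loaded with Fluo-8 and read kinetically: 10 s baseline, 3 min after compound (agonist portion), then 2 min after EC20 capsaicin (allosteric enhancer portion). Calcium-bound dye fluorescence at 480/520 nm.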
# TRPV1 PAM – human TRPV1 potentiation | AID 540277 | TRPV1-expressing cells, Fluo-8 calcium influx, capsaicin EC20 potentiation | 0.02% of 320,000 active | potentiation, % at 8.33 µM | Q8NER1; in the data active = potentiation above about 80%; inconclusive = between about 30% and that limit
#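 TRPV1-expressing cells were cultured overnight at 35.5C and loaded with Fluo-8 calcium dye for 40 to 90 min at room temperature. After a 10 s baseline, compound was added and calcium influx was read kinetically for 3 min (ex 480/em 520 nm).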
# A number is an active result; . = inactive; ? = inconclusive; / = no result given. Most compounds without a hit are left out; they make up all but 0.99% or so of the library.
SMILES,TRHR PAM,TRPML1 agonist,TRPML1 inh,TRHR ag,TRPV1 agonist,TRPV1 PAM
Cc1cccc(-c2nc(CN3CCCC(C(=O)NCCc4ccc(Cl)cc4)C3)c(C)o2)c1 (stereo not given),34,.,.,.,/,/
O=C(O)C1CC(c2ccccc2)=NO1 (stereo not given),33,.,.,.,.,.
CCCOc1ccc(C(=O)NNC(=S)NC(=O)c2ccco2)cc1,.,.,.,.,.,.
COc1cc(C)c(NC(C)C(=O)c2c(C)[nH]c3ccccc23)cc1OC (stereo not given),/,.,/,/,/,/
Cn1cc(S(=O)(=O)c2ccc(Cl)cc2)c(=O)c2cc(F)c(N3CCCCCC3)cc21,35,.,.,.,/,/
CCN(CC)c1ccc2cc(C(=O)Nc3cccnc3N3CCOCC3)c(=O)oc2c1,.,/,/,.,.,.
COc1ccc(CCNC(=O)CN(c2cc([N+](=O)[O-])ccc2OC)S(C)(=O)=O)cc1OC,32,.,.,.,.,.
Clc1ccc(-c2csc3ncnc(Sc4nnnn4C4CC4)c23)cc1,/,.,/,/,/,/
CCCN(CCC)C(C)C(=O)NCC1(c2ccccc2)CCCC1 (stereo not given),.,107,?,.,?,.
CN1CC[C@H](c2c(O)cc(O)c3c(=O)cc(-c4ccccc4Cl)oc23)[C@@H](O)C1,/,.,/,/,/,/
CC(C)(C)NC(=O)CN(Cc1ccc2c(c1)OCO2)C(=O)CCC(=O)Nc1nccs1,35.8,.,.,.,.,.
COc1cc(Br)c(CC(=O)NO)cc1OC,/,.,/,/,/,/
CCC(CO)Nc1ncnc2onc(-c3ccc(F)cc3)c12 (stereo not given),39.6,.,.,.,.,.
Nc1ccc2nc(CCc3ccccc3)[nH]c2c1,.,.,.,.,.,.
Nc1ccc(/C=C/c2ccnc3ccccc23)cc1[N+](=O)[O-],/,.,/,/,/,/
COc1ccccc1/C=C/c1nc2ccccc2[nH]1,/,.,/,/,/,/
CCNc1c2c3c(cccc3n(C)c1=O)C(=O)c1ccccc1-2,.,66.8,.,151.1,86.4,.
COc1ccc(N(C)S(=O)(=O)c2ccc(C)cc2)c([N+](=O)[O-])c1,.,.,.,.,.,.
CCOc1cc2c(cc1OCC)C(c1ccc(OC)cc1)N(c1ccccc1)C(=O)C2 (stereo not given),.,.,.,.,.,.
CCC1(c2ccc(F)cc2)NC(=O)N(CC(=O)Nc2ccccc2C)C1=O (stereo not given),.,.,.,.,.,.
Cc1ccc(C(=O)Nc2ccc3c(c2)OCO3)cc1Cl,.,/,/,.,?,.
CC1(C)Nc2cccc3c(N=Nc4ccc(N=Nc5ccccc5)c5ccccc45)ccc(c23)N1,/,.,/,/,/,/
O=[S+]([O-])(c1ccc(-c2ccccc2)cc1)N1CCN([S+](=O)([O-])c2ccc3c(c2)OCCO3)CC1,.,/,/,.,/,/
COc1ccc2nccc(/C=C/c3ccc(N(C)C)cc3)c2c1,/,.,/,/,/,/
Cc1cc(=O)n2ccccc2c1C#N,.,.,.,.,.,.
SMILES,TRHR PAM,TRPML1 agonist,TRPML1 inh,TRHR ag,TRPV1 agonist,TRPV1 PAM
C1=C/C(=C2/C=Cc3ccccc32)c2ccccc2N1,/,.,/,/,/,/
CCc1ccccc1NC(=O)c1ccc2c(O)c(S(=O)(=O)c3ccc(OC)cc3)c(=O)[nH]c2c1,.,.,.,.,.,.
O=C(COc1ccccc1C(=O)Nc1ccccc1)Nc1ccccc1Cl,/,.,/,/,/,/
CCN(CC)C(=O)c1nn(-c2ccc(OC)cc2)c(=O)c2c(N)scc12,.,/,/,.,/,/
Cc1cccc(OCc2nnc(SCC(=O)NCC3CCCO3)n2C)c1 (stereo not given),37,.,.,.,.,.
NC(=O)c1cc2ccc(O)cc2oc1=NCc1ccccc1,.,59,.,.,.,.
Cc1ccc(OCc2csc(N)n2)cc1,.,.,.,.,.,.
Nc1ccc(-c2c3ccc(=O)cc-3oc3cc(O)ccc23)cc1C(=O)O,.,65,.,152,93,.
COc1ccc(OCCC(=O)OCC(=O)Nc2cccc(S(=O)(=O)N3CCOCC3)c2)cc1,.,.,.,.,.,.
COc1cccc(/C=c2\s/c(=C/C(=O)c3ccc(C)cc3)[nH]c2=O)c1OC,.,.,.,.,.,.
O=C1/C(=C/c2ccc(O)c(O)c2)Oc2cc(O)ccc21,.,.,.,.,.,.
COc1cc(NC(=O)COc2c(C)cc(C)cc2[N+](=O)[O-])c(OC)cc1Cl,.,.,.,.,.,.
CCCCNC(=O)CCCCC(=O)N/N=C/c1cccc(Cl)c1,31,.,.,.,.,.
COc1ccc(-c2cc(C(F)(F)F)n3nc(C(=O)Nc4cccc(Cl)c4C)cc3n2)cc1,39,.,.,.,/,/
O=C(Cc1cccc(F)c1)NO,/,.,/,/,/,/
COc1ccc(CCNC(=O)CN(c2cccc([N+](=O)[O-])c2)S(C)(=O)=O)cc1OC,.,.,.,.,.,.
CCOC(=O)C1CCN(c2nc3ccccc3nc2C(C#N)C(=O)OC(C)C)CC1 (stereo not given),.,.,.,.,.,.
O=C(/C=C/c1ccc(Cl)cc1)NCc1ccncc1,.,.,.,.,82,.
Oc1sc(C=Nc2ccccc2)c2ccccc12,.,?,.,39,?,.
CCn1nc(C)c(Br)c1-c1nc(-c2cccc(C)c2)no1,.,.,.,.,/,/
CC(=O)c1c(Cl)nc2cccc3c2c1-c1ccccc1C3=O,34,.,.,.,.,.
CN(C)c1ccc(/C=C/c2ccnc3c(-c4ccccc4)cccc23)cc1,/,.,/,/,/,/
CC(=O)Nc1nc(S(=O)(=O)c2ccc(C)cc2)c(Cl)s1,.,.,.,.,.,.
COc1ccc(C2Nc3ccccc3C(=O)N2c2ccc(F)cc2)cc1COc1ccc(NC(C)=O)cc1 (stereo not given),/,.,/,/,/,/
CCc1ccccc1-n1nnc(-c2nsc(NC(=O)c3ccc(C)c(C)c3)n2)c1C,.,.,.,34,/,/
SMILES,TRHR PAM,TRPML1 agonist,TRPML1 inh,TRHR ag,TRPV1 agonist,TRPV1 PAM
COc1ccc(NC(=O)c2ccco2)cc1NC(=O)c1ccc(OC(C)C)cc1,43,.,.,.,/,/
CCOc1ccc(NC(=O)C(Cc2ccccc2)N2C(=O)c3cccc4cccc(c34)C2=O)cc1 (stereo not given),.,61,.,.,.,.
CCOC(=O)c1ccc(N2C(=O)c3n[nH]c(-c4ccco4)c3C2c2ccc(F)cc2)cc1 (stereo not given),.,.,.,.,/,/
Cc1ccc(S(=O)(=O)N(C)c2ccc3sc(C)nc3c2)cc1,38,.,.,.,.,.
CCN(C(=O)COC(=O)/C=C/c1ccc(Cl)c(Cl)c1)c1c(N)n(Cc2ccccc2)c(=O)[nH]c1=O,/,.,.,/,/,/
Cc1ccc(Nc2ncnc3c2oc2ccccc23)cc1,.,.,.,.,93,.
CCOC(=O)/C(C(=Nc1ccccc1)Nc1ccccc1)=C(\C)O,.,.,.,.,.,.
CCN(CC)c1ccc(/C=C2\C(=N)N3N=C(CC(=O)N4CCOCC4)SC3=NC2=O)cc1,.,?,.,34,?,.
O=C(NNC(=O)C1CCCC1)c1ccccc1F,35,.,.,.,.,.
CCOc1ccc(NC(=O)CN2CCN(CC(=O)Nc3ccc(Cl)c(C(F)(F)F)c3)CC2)cc1,35.9,.,.,.,.,.
CCCn1nnnc1NC(=O)c1cc(Br)ccc1OC,30.2,.,.,.,.,.
CCCc1c(C)c2ccccc2[nH]c1=O,41,.,.,.,.,.
N#Cc1ccccc1NC(=O)CSc1nc(-c2ccccc2)cc(C(F)(F)F)c1C#N,.,.,.,42,/,/
